Results on 38 compounds are retold here after PubChem BioAssay (NCATS).

A number with no mark means an inactive call. Results filed as inconclusive are left out. The source made the active and inactive calls. Unless noted, calls come from the whole dose curve; as a rule, active = well fitted activation curve with a large enough effect in the main read-out, with a control signal flat (not every such curve was filed as active); inconclusive = small, poorly fitted or top-dose-only effect, or effect the other way, or a change in a side signal; inactive = flat fitted curve, though single readings scatter.

3',5'-cyclic-AMP phosphodiesterase 4B (Homo sapiens), sequence (Q07343 whole entry, looked up): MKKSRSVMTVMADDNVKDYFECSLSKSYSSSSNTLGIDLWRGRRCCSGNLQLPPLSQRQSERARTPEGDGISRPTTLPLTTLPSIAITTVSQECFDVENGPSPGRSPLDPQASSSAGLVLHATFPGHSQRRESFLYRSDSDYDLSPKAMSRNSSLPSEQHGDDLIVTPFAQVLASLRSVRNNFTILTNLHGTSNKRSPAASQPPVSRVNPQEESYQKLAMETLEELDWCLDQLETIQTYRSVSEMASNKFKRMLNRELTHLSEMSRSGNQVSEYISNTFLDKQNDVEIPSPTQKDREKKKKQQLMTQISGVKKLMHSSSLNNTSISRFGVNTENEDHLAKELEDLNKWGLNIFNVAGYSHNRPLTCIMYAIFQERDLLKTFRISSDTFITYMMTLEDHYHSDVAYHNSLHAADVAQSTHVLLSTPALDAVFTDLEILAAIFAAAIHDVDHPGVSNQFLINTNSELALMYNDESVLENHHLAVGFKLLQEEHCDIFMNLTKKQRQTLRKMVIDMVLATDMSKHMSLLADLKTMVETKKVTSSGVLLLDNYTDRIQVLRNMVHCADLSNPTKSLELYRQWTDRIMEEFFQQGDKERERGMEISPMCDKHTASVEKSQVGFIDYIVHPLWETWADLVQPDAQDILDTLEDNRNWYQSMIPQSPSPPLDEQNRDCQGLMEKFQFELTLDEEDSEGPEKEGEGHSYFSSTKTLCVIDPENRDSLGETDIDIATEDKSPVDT

In one experiment the target is 3',5'-cyclic-AMP phosphodiesterase 4B (Homo sapiens) (UniProt Q07343). Nature of the experiment: qHTS Assay for Inhibitors of PDE-IV (AID 607). Note: % of control where 0% means no effect. The following applies: HEK293 ACTOne CNG channel cells, membrane potential fluorescence; series mostly up to 22.9 µM; activation (PDE inhibition): at the top concentration. In short, it runs like this:
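HEK293 ACTOne cells with CNG channel (1000/well), endogenous PDE4; membrane potential dye, compounds up to 22.9 uM final. Fluorescence Ex 535/Em 590; RO 20-1724 (100 uM final) as reference.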
For orientation: Quantitative high-throughput screening tests each substance at several concentrations.
Turning to `N#Cc1ccc(CN2CC[C@@]3(CCCN(C(=O)Oc4ccccc4)C3)C2)cc1`, the “activation (PDE inhibition)” value is 10.2%. On the same count and under the same terms, under `O=C(Oc1ccccc1)N1CCC2(CCN(Cc3ccccc3)CC2)CC1` stands 6.04%. Regarding `C[N+]1([O-])[C@@H]2CC(OC(=O)[C@@H](CO)c3ccccc3)C[C@@H]1[C@H]1O[C@H]12` (stereo partly drawn), the Potency result is “inactive”. For the compound `CN1CCC2(CC1)CCN(C(=O)Oc1ccccc1)CC2`, the “activation (PDE inhibition)” value was 8.09%. Still for that read-out and setting: under `O=C(Nc1cccc(F)c1)N1CC2(CCN(C(=O)Oc3ccccc3)CC2)C1` stands 5.27%; under `CN1CC[C@@]2(CCCN(C(=O)c3ccco3)C2)C1`, -1.72%; under `c1cnc(N2CC[C@@]3(CCCNC3)C2)nc1`, 24%. Still for that read-out and setting: then `COc1ccccc1CN1CC[C@@]2(CCCN(C(=O)Oc3ccccc3)C2)C1`, with 23.4%; and `Cc1ccccc1-c1cncnc1NCCc1cnc[nH]1`, with 5.3%. Same read-out and setting: then `O=C(Nc1ccccc1)N1CC[C@@]2(CCCNC2)C1`, with -10.2%; and `CN1CCCC2(CCN(C(=O)c3ccncc3)CC2)C1`, with -2.19%.

As for `CC(C)CN1CCC2(CC1)CCN(C(=O)Oc1ccccc1)CC2`, the “activation (PDE inhibition)” value is 10%.

On to `CC(C)CN1CC2(CCN(C(=O)c3ccncc3)CC2)C1`, for which the “activation (PDE inhibition)” value was 3.05%.

For `N#Cc1ccc(CN2CCC3(CC2)CCN(C(=O)Oc2ccccc2)CC3)cc1`, the “activation (PDE inhibition)” value was 1.96%. Turning to `O=C(Nc1cccc(F)c1)N1CCC2(CC1)CCN(C(=O)Oc1ccccc1)CC2`, the “activation (PDE inhibition)” value was 5.93%. On the same count and under the same terms, under `N#Cc1ccc(CN2CCCC3(CCN(C(=O)Oc4ccccc4)CC3)C2)cc1` stands 16.1%. The same measure, in the same setting: then `CS(=O)(=O)N1CCC2(CC1)CN(Cc1ccncc1)C2`, with -3.44%; and `O=C(c1ccncc1)N1CCC2(CC1)CN(Cc1ccccc1)C2`, with 10.4%; and `c1ccc(N2CC[C@@]3(CCCNC3)C2)nc1`, with 2.36%.

Turning to `c1ccc(N2CCC3(CCNCC3)CC2)cc1`, the “activation (PDE inhibition)” value was -4.99%. Still for that read-out and setting: under `COC(=O)N1CCC2(CCN(CC(C)C)CC2)CC1` stands -1.79%; under `c1cc(CN2CCC3(CCNCC3)CC2)ccn1`, 9.68%.

In the case of `CCNC[C@H](O)c1cccc(O)c1`, the “activation (PDE inhibition)” value is -10.7%.

System in another experiment: not listed separately
Nature of the experiment: Cellular Toxicity (caspase-3) HepG2 (AID 654; active = well fitted activation curve with a large enough effect;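 note: cells exposed to compound for 16 hours before reading; 0% = DMSO alone and 100% = caspase signal from 100 µM tamoxifen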). To be noted: HepG2 caspase-3 activation, luminescence, 0% = DMSO only, 100% = tamoxifen; series mostly up to 92.2 µM; caspase-3 activation: at the top concentration. In outline: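 Caspase 3/7 activation is measured as a luminescence increase (aminoluciferin substrate) after 16 h compound exposure of human hepatocarcinoma HepG2 cells. AC50 values are Hill fits, scaled between DMSO baseline and 100 uM tamoxifen stimulation.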
Regarding `CCNc1nc(Cl)nc(NC(C)C)n1`, the “caspase-3 activation” value was 0.307%. Same read-out and setting: then `ClC1=C(Cl)C2(Cl)C3C4CC(C5OC45)C3C1(Cl)C2(Cl)Cl` (stereo not drawn), with -0.518%. The same measure, in the same setting: then `CCOCN(C(=O)CCl)c1c(C)cccc1CC`, with 0.343%. In the case of `ClC(Cl)=C(c1ccc(Cl)cc1)c1ccc(Cl)cc1`, the compound was classed as inactive. `ClC1=C(Cl)C2(Cl)C3C4C=CC(C4)C3C1(Cl)C2(Cl)Cl` (stereo not drawn): the “caspase-3 activation” value is -0.391%.

Consider `O=C(O)COc1ccc(Cl)cc1Cl`, for which the result was inactive. `COC(=O)NC(=S)Nc1ccccc1NC(=S)NC(=O)OC`: the “caspase-3 activation” value was -0.367%. Still for that read-out and setting: then `C/C=C/c1ccc2c(c1)OCO2`, with 0.111%. For the compound `COP(=S)(OC)Oc1ccc([N+](=O)[O-])cc1`, the “caspase-3 activation” value was 0.211%. In the case of `O=S1OCC2C(CO1)C1(Cl)C(Cl)=C(Cl)C2(Cl)C1(Cl)Cl` (stereo not drawn), the “caspase-3 activation” value is -0.638%.

As to `C=CCc1ccc(OC)cc1`, the “caspase-3 activation” value is -0.515%. Same read-out and setting: under `ClC1=C(Cl)C2(Cl)C3C(Cl)C=CC3C1(Cl)C2(Cl)Cl` (stereo not drawn) stands 0.683%; under `CNC(=O)O/N=C/C(C)(C)SC`, -0.248%; under `c1ccc(N=Nc2ccccc2)cc1`, 2.3%. On the same count and under the same terms, then `CCc1cccc(CC)c1N(COC)C(=O)CCl`, with -0.515%.
